From paper PMC8384837, “Expanding the binding specificity for RNA recognition by a PUF domain” come the findings set out here.

Assay in all cases: yeast three-hybrid, YBZ-1, SC-Leu-His + 0.5 mM 3-AT, 4 days
What all share (conditions): tags: N-Gal4 AD-HA kept; label: inside an RPR1-promoter hybrid RNA with tandem MS2 sites; ssRNA

For one assay, the target named is PUM1 PUF domain R7-KPV (Homo sapiens, UniProt Q14671 828-1176, S1079K;N1080P;E1083V). Put shortly:
(§1)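 Each repeat of the Pumilio-1 PUF domain was randomized at its three base-contacting residues, and these libraries were co-expressed from a centromeric plasmid with matching RNA elements in strain YBZ-1. After four days on SC-Leu (input) or SC-Leu-His + 0.5 mM 3-AT (selection), the repeat regions were PCR-amplified and Illumina-sequenced. The interaction score compares variant frequency between input and selection as a log change, computed in log2 with a pseudocount of 1 for absent variants.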

A further assay has as its target PUM1 PUF domain R1-RTS (Homo sapiens, UniProt Q14671 828-1176, S863R;R864T;Q867S). Put shortly: as §1
Another assay addresses PUM1 PUF domain R1-KVI (Homo sapiens, UniProt Q14671 828-1176, S863K;R864V;Q867I). An outline of the steps: as §1
For another assay, the target named is PUM1 PUF domain R8-LFK (Homo sapiens, UniProt Q14671 828-1176, N1122L;Y1123F;Q1126K). Put shortly: as §1
For a further assay, the target named is PUM1 PUF domain R3-SRT (Homo sapiens, UniProt Q14671 828-1176, C935S;Q939T). An outline of the steps:
as §1

The next assay deals with PUM1 PUF domain R2-LFS (Homo sapiens, UniProt Q14671 828-1176, N899L;Y900F;Q903S). An outline of the steps:
as §1

A further assay deals with PUM1 PUF domain R4-ANC (Homo sapiens, UniProt Q14671 828-1176, N971A;H972N;Q975C). An outline of the steps:
as §1

The target of the next assay is PUM1 PUF domain R4-CMC (Homo sapiens, UniProt Q14671 828-1176, N971C;H972M;Q975C). Put shortly: as §1
In a further assay the target is PUM1 PUF domain R3-TRW (Homo sapiens, UniProt Q14671 828-1176, C935T;Q939W). Put shortly:
as §1

A further assay deals with T1, PUM1 PUF domain R6-RHS (Homo sapiens, UniProt Q14671 828-1176, N1043R;Y1044H;Q1047S).
T1 sequence: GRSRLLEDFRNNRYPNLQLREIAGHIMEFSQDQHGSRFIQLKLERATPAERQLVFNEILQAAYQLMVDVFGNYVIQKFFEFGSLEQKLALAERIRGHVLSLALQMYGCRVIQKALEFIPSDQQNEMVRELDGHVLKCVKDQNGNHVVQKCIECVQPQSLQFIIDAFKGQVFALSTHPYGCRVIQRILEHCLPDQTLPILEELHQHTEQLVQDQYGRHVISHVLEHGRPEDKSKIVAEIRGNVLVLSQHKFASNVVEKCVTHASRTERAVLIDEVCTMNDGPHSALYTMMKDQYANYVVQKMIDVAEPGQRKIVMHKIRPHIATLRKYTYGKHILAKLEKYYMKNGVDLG
Put shortly: as §1

Sequence of PUM1 PUF domain R4-ANC (Q14671 828-1176 N971A/H972N/Q975C): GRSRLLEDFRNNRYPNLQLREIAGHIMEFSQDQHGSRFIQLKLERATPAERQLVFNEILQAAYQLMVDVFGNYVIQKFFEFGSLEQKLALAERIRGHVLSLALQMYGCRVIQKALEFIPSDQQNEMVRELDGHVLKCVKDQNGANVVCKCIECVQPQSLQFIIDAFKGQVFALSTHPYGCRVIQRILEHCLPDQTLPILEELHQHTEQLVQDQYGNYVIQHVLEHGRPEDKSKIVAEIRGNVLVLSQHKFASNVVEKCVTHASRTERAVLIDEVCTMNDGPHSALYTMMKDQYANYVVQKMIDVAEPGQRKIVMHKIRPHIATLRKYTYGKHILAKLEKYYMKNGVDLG

With “GGCUAGAACUAGUGGAUCCCCCGGCGCCCGGCGGCUCGAGCCCGGGUAAGUUUAAAUAGUCUGCAUGCCGCCGGGCGCCAUGCCUGCAGGUCGACUCUAGAAAACAUG”, the binding signal in the assay with PUM1 PUF domain R7-KPV was 4.82 log2 enrichment (interaction score).

Take “GGCUAGAACUAGUGGAUCCCCCGGCGCCCGGCGGCUCGAGCCCGGGUAAGUGUAAAUUGUCUGCAUGCCGCCGGGCGCCAUGCCUGCAGGUCGACUCUAGAAAACAUG”: the binding signal is 4.22 log2 enrichment (interaction score) with PUM1 PUF domain R1-RTS and 4.79 log2 enrichment (interaction score) with PUM1 PUF domain R1-KVI.

“GGCUAGAACUAGUGGAUCCCCCGGCGCCCGGCGGCUCGAGCCCGGGUAAGCGUAAAUAGUCUGCAUGCCGCCGGGCGCCAUGCCUGCAGGUCGACUCUAGAAAACAUG”: in the assay with PUM1 PUF domain R8-LFK, the binding signal is 5.27 log2 enrichment (interaction score).

With “GGCUAGAACUAGUGGAUCCCCCGGCGCCCGGCGGCUCGAGCCCGGGUAAGUGUAAAUGGUCUGCAUGCCGCCGGGCGCCAUGCCUGCAGGUCGACUCUAGAAAACAUG”, the binding signal with PUM1 PUF domain R1-KVI was 2.15 log2 enrichment (interaction score).

For “GGCUAGAACUAGUGGAUCCCCCGGCGCCCGGCGGCUCGAGCCCGGGUAAGUGUAAGUAGUCUGCAUGCCGCCGGGCGCCAUGCCUGCAGGUCGACUCUAGAAAACAUG”, the binding signal with PUM1 PUF domain R3-SRT is 4.32 log2 enrichment (interaction score).

With “GGCUAGAACUAGUGGAUCCCCCGGCGCCCGGCGGCUCGAGCCCGGGUAAGUGUAAAAAGUCUGCAUGCCGCCGGGCGCCAUGCCUGCAGGUCGACUCUAGAAAACAUG”, in the assay with PUM1 PUF domain R2-LFS, the binding signal was 3.97 log2 enrichment (interaction score).

As for “GGCUAGAACUAGUGGAUCCCCCGGCGCCCGGCGGCUCGAGCCCGGGUAAGUCUAAAUAGUCUGCAUGCCGCCGGGCGCCAUGCCUGCAGGUCGACUCUAGAAAACAUG”, the binding signal with PUM1 PUF domain R7-KPV is 4.07 log2 enrichment (interaction score).

For “GGCUAGAACUAGUGGAUCCCCCGGCGCCCGGCGGCUCGAGCCCGGGUAAGUGUAUAUAGUCUGCAUGCCGCCGGGCGCCAUGCCUGCAGGUCGACUCUAGAAAACAUG”, the binding signal is 4.27 log2 enrichment (interaction score) in the assay with PUM1 PUF domain R4-ANC and 5.2 log2 enrichment (interaction score) in the assay with PUM1 PUF domain R4-CMC.

“GGCUAGAACUAGUGGAUCCCCCGGCGCCCGGCGGCUCGAGCCCGGGUAAGUGUAAAUCGUCUGCAUGCCGCCGGGCGCCAUGCCUGCAGGUCGACUCUAGAAAACAUG”: in the assay with PUM1 PUF domain R1-RTS, the binding signal was 4.45 log2 enrichment (interaction score).

On to “GGCUAGAACUAGUGGAUCCCCCGGCGCCCGGCGGCUCGAGCCCGGGUAAGUGUAAAUAGUCUGCAUGCCGCCGGGCGCCAUGCCUGCAGGUCGACUCUAGAAAACAUG”, for which the binding signal with PUM1 PUF domain R3-TRW was 4.35 log2 enrichment (interaction score); with PUM1 PUF domain R8-LFK, 4.86 log2 enrichment (interaction score); in the assay with PUM1 PUF domain R3-SRT, 4.56 log2 enrichment (interaction score); with PUM1 PUF domain R4-CMC, 2.5 log2 enrichment (interaction score); with PUM1 PUF domain R6-RHS, 2.73 log2 enrichment (interaction score).

For “GGCUAGAACUAGUGGAUCCCCCGGCGCCCGGCGGCUCGAGCCCGGGUAAGUGUAAUUAGUCUGCAUGCCGCCGGGCGCCAUGCCUGCAGGUCGACUCUAGAAAACAUG”, the binding signal with PUM1 PUF domain R3-TRW was 0.56 log2 enrichment (interaction score); with PUM1 PUF domain R3-SRT it was 1.65 log2 enrichment (interaction score).

For the sequence “GGCUAGAACUAGUGGAUCCCCCGGCGCCCGGCGGCUCGAGCCCGGGUAAGUGUACAUAGUCUGCAUGCCGCCGGGCGCCAUGCCUGCAGGUCGACUCUAGAAAACAUG”, the binding signal with PUM1 PUF domain R4-ANC is 2.65 log2 enrichment (interaction score); with PUM1 PUF domain R4-CMC, 2.87 log2 enrichment (interaction score).
